From PubChem BioAssay (NCI)
The panel holds about 79,000 compounds, 15% with a hit somewhere; the sample as a whole holds those more often. Rule as the data show it: active = growth inhibition above about 70%; inactive = the rest.

Assays:
[1] = NCI Yeast Anticancer Drug Screen. Data for the rad50 strain (AID 155);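 also: 0% = growth of vehicle-only cultures of the same strain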; settings: S. cerevisiae rad50 strain growth inhibition; at 50.0 µM; hits give high values
How it was run: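 Vehicle-treated cultures provide the reference for the growth inhibition reported for compound-exposed, repair-deficient yeast.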

[2] = NCI Yeast Anticancer Drug Screen. Data for the mec2-1 strain (AID 157); settings: S. cerevisiae mec2-1 strain, at 50.0 µM, hits give high values
How it was run: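 Growth inhibition is read against vehicle-treated controls after compound exposure of the mec2-1 yeast strain, which is defective in DNA damage repair or cell cycle control.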

[3] = NCI Yeast Anticancer Drug Screen. Data for the sgs1 mgt1 strain (AID 161);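 also: 0% = growth of cultures given vehicle only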; settings: S. cerevisiae sgs1 mgt1 strain, at 50.0 µM, hits give high values
How it was run: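 Compounds are added to genetically altered yeast, and growth is compared with cultures given vehicle alone to give percent inhibition.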

[4] = NCI Yeast Anticancer Drug Screen. Data for the cln2 rad14 strain (AID 165);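 also: 0% = growth equal to vehicle treated cultures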; settings: S. cerevisiae cln2 rad14 strain, at 50.0 µM, hits give high values
How it was run: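 Growth inhibition, relative to vehicle-treated controls, is the read-out. The test organism is a yeast strain with defined genetic alterations, cln2 rad14.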

[5] = NCI Yeast Anticancer Drug Screen. Data for the bub3 strain (AID 167); settings: S. cerevisiae bub3 mutant strain, at 50.0 µM, hits give high values
How it was run: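 Mutant yeast screening strain plus compound; vehicle-treated cultures serve as the 0% inhibition reference.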

[6] = NCI Yeast Anticancer Drug Screen. Data for the mlh1 rad18 strain (AID 175); settings: S. cerevisiae mlh1 rad18 strain growth inhibition; at 50.0 µM; hits give high values
How it was run: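 Cells of a genetically altered yeast strain, deficient in DNA damage repair, were treated with compound. Their growth was then compared with that of vehicle-treated cultures to give inhibition.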

Measured: growth inhibition

Cc1ccc(NC2C=C(c3ccccc3)Oc3ccccc32)c(C)c1 (stereo unspecified)
inactive: [1] 20.1% | [2] -3.7% | [3] 20.9% | [4] -3.25% | [5] 14.1% | [6] 8.45%

COc1ccc(C(=O)CC(Sc2ccccc2N)c2ccc(OC)cc2)cc1 (stereo unspecified)
inactive: [1] -16.6% | [2] -17.9% | [3] 8.95% | [4] -10% | [5] 6.3% | [6] -7.3%

COc1ccc(C2=NC(C)(C)CO2)cc1C
inactive: [1] -23.1% | [2] -4.15% | [3] 3.6% | [4] -17.9% | [5] 21.1% | [6] 20.5%

CCCCN1CCNC1=S
inactive: [1] -0.85% | [2] -13.2% | [3] 4.25% | [4] -10.6% | [5] -28.4% | [6] 9.35%

Cc1ccc(N2CCN(CCC(=O)O)CC2)cc1
inactive: [1] -1.15% | [2] 8.8% | [3] 0.75% | [4] -3.85% | [5] -41.6% | [6] 22.4%

CC(=O)C(C)CO (stereo unspecified)
inactive: [1] 14.2% | [2] -21.1% | [3] 5.5% | [4] 8.55% | [5] 9.2% | [6] 13.7%

COc1ccc(C(=O)OC2CCCN(C(=O)c3ccc(OC)cc3)C2)cc1 (stereo unspecified)
inactive: [1] 0.75% | [2] 2.5% | [3] 0.8% | [4] 0.8% | [5] 10.7% | [6] -5.55%

CC[n+]1ccc2cc(OC)c(OC)cc2c1Cc1ccc(OC)c(OC)c1
inactive: [1] -18% | [2] -5.55% | [3] -5.85% | [4] -34% | [5] -1.2% | [6] -16.1%

COC1CCCC2CC3=C(CCCC3)OC21 (stereo unspecified)
inactive: [1] -6.45% | [2] 3.5% | [3] 5.1% | [4] -101% | [5] -14% | [6] -13.5%

C=C(C)COc1ccc(/C=C/C(=O)OCC)cc1
inactive: [1] 9.8% | [2] -4% | [3] 4.5% | [4] 1.2% | [5] -6.25% | [6] -12.4%

COc1cc(O)c2c(=O)c(OC)c(-c3ccc4c(c3)OCO4)oc2c1
inactive: [1] 4.6% | [2] 6.2% | [3] -9.85% | [4] 2.35% | [5] -24.2% | [6] -44.4%

COc1ccc(Cl)cc1NC(=O)Oc1ccc2ccccc2c1
inactive: [1] -5.8% | [2] 29.2% | [3] 12.2% | [4] -12.7% | [5] 27.3% | [6] 38.2%

COC(=O)c1nc(N)nc(C(=O)OC)c1C(=O)c1cccc([N+](=O)[O-])c1
inactive: [1] -11.1% | [2] -19.4% | [3] -33.2% | [4] 30.6% | [5] -21.7% | [6] -16.8%

CC1CCC(O)(C(C)(C(=O)O)c2ccccc2)CC1 (stereo unspecified)
inactive: [1] -19.7% | [2] -16.8% | [3] -5.65% | [4] -35.6% | [5] -54.8% | [6] -8.45%

Cc1cc(Cl)ccc1-n1nc(C)c2c(N)nc(N)nc21
inactive: [1] 17.4% | [2] 6.5% | [3] 13.7% | [4] -1.55% | [5] 24.7% | [6] 23.1%

Cn1cnc(=S)c2ccccc21
inactive: [1] -11% | [2] -12.8% | [3] -18.3% | [4] -6.05% | [5] 0.8% | [6] -29.1%

CC(=O)OCC/C=C\CCCOC(C)=O
inactive: [1] 5.55% | [2] -2.7% | [3] -3% | [4] -1.75% | [5] 8.3% | [6] 3.65%

COc1ccc(C(=O)/C=C/c2ccc(OCCCOc3ccc(/C=C/C(=O)c4ccc(OC)cc4)cc3)cc2)cc1
inactive: [1] -7.3% | [2] -19.9% | [3] 3.6% | [4] -24.6% | [5] -19.9% | [6] -27.4%

COc1ccc(OC)c(NC(C)=O)c1
inactive: [1] -30.4% | [2] -12.2% | [3] -16.3% | [4] -3.05% | [5] -24.4% | [6] -8.55%

C#CC(OC(=O)NC(C(=O)OC)C(C)C)(c1ccccc1)c1ccccc1 (stereo unspecified)
inactive: [1] 31.1% | [2] -10.3% | [3] 14.3% | [4] -4.85% | [5] 0.2% | [6] 7.55%

Cc1c(Cl)c(=O)oc2cc(OCC(O)COC(C)C)ccc12 (stereo unspecified)
inactive: [1] -23.7% | [2] -30.9% | [3] -36.3% | [4] -23.2% | [5] -13.3% | [6] -25.4%

O=[N+]([O-])c1cc(F)cc(I)c1
inactive: [1] -3.15% | [2] -38.6% | [3] 2.15% | [4] 15.8% | [5] 4.25% | [6] -5%

CCCCc1c(OC)cc(O)c2c1C(=O)c1[nH]c(C(=O)O)c(O)c(=O)c1C2=O
inactive: [1] -16.6% | [2] -19.3% | [3] -13.9% | [4] -11.7% | [5] -10.9% | [6] -5.75%

O=S(=O)(Nc1ccn(-c2ccccc2)n1)c1ccc(NCc2c3ccccc3nc3cc(Cl)ccc23)cc1
inactive: [1] 17.1% | [2] 21.2% | [3] 15.8% | [4] -24.2% | [5] -13.6% | [6] 23.6%

O=C(O)CN1CCSc2ccccc2CN(CC(=O)O)CCSc2ccccc2C1
inactive: [1] 4.5% | [2] 3.1% | [3] -2.6% | [4] -32% | [5] 12.7% | [6] -8%

Cn1cnc([N+](=O)[O-])c1Sc1nccn1-c1ccccc1
inactive: [1] -10.8% | [2] -7.1% | [3] -7.8% | [4] 22.2% | [5] 0.75% | [6] -2.85%

O=C1COc2cc(O)cc(O)c21
inactive: [1] 9.8% | [2] 3.7% | [3] 7.85% | [4] 3.9% | [5] 19.5% | [6] 7.75%

CCOC(=O)/C(C#N)=C/C=C1C=CN(C)C=C1
inactive: [1] 8.95% | [2] -4.4% | [3] -1.4% | [4] -30.9% | [5] 0.1% | [6] -10.1%

COc1cc(NCCC2CCCCN2C)c2ncccc2c1 (stereo unspecified)
inactive: [1] -3.9% | [2] -22.4% | [3] 8.55% | [4] 1.8% | [5] 13.6% | [6] 22.1%

CC(O[Si](C)(C)C(C)(C)C)[C@H](NC(=O)OCC(Cl)(Cl)Cl)C(=O)O (stereo partly specified)
inactive: [1] -9.6% | [2] -27.8% | [3] -17.1% | [4] 26.1% | [5] -45% | [6] -14.8%

O=S(=O)(c1ccccc1)N1C[C@@H]2[C@H](C1)[C@H]1C=C[C@@H]2C1
inactive: [1] 1.95% | [2] -12.3% | [3] 13% | [4] -4.8% | [5] 42.6% | [6] -11%

Cc1cccc(/C=C/c2cccc[n+]2[O-])[n+]1[O-]
inactive: [1] 3.1% | [2] -11.2% | [3] -19.9% | [4] -31.8% | [5] -0.2% | [6] -5.25%

O
inactive: [1] 13.2% | [2] 9.15% | [3] 17% | [4] 6.2% | [5] -16.8% | [6] -4%

ClCC#CCCl
inactive: [1] 19.4% | [2] -10.9% | [3] 16.9% | [4] 4.3% | [5] -7.4% | [6] 5.1%

Nc1cc(Cl)ccc1N1C(=O)C=CC1=O
inactive: [1] -26.6% | [2] -14.8% | [3] 1.25% | [4] -6.25% | [5] -9.1% | [6] 18.6%

O=C(O)/C=C\C(=O)Nc1ccccc1
inactive: [1] 10.2% | [2] 15.8% | [3] -16.1% | [4] -53.5% | [5] -3.25% | [6] 11.5%

CC(=O)NS(=O)(=O)c1ccc(NC(=O)COC(=O)c2cccc3c(=O)c4ccccc4[nH]c23)cc1
inactive: [1] -33.1% | [2] 5% | [3] -48.6% | [4] 7.1% | [5] -28.6% | [6] -23.6%

O=C(OCC(Cl)(Cl)Cl)N1[C@H]2C3=C(CCC3)[C@@H]([C@H]3O[C@H]32)N1C(=O)OCC(Cl)(Cl)Cl
inactive: [1] -38.8% | [2] -8.35% | [3] -1.9% | [4] 20.7% | [5] 10% | [6] 2.3%

CCCc1oc(C)cc1CC
inactive: [1] 0.45% | [2] -22.4% | [3] 0.2% | [4] -1.95% | [5] -15.9% | [6] -10.2%

CC(C(=O)c1ccccc1)N(C)c1ccccc1 (stereo unspecified)
inactive: [1] 12.7% | [2] -5.35% | [3] -3.1% | [4] -36.8% | [5] -26% | [6] -1.65%

C/C(=N/OCCC(=O)O)C1CC1
inactive: [1] -2.85% | [2] -1.65% | [3] -1.35% | [4] 11.8% | [5] 7.9% | [6] -17.6%
